Records with an inconclusive call do not appear. Active and inactive are the calls of the source. Unless noted, no rule for the calls is given here. Peptide text beside a SMILES is read from it.

Four molecules from PubChem BioAssay can be followed below.

The nature of assay [1]: rapamycin-like changes in RPL19A-GFP expression – cell-based, S. cerevisiae, multiplex flow cytometry, primary screen (AID 1862; in the data active = percent of DMSO control GFP below about 86%;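 also: lower values mimic rapamycin by blocking the RPL19A rise seen in DMSO cells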). The settings on record: S. cerevisiae RPL19A-GFP strain, flow cytometry fluorescence, 3 h; at 10 µM; stronger effect = lower value. In general terms: Flow cytometry measures light scatter and fluorescence of single cells or particles in a stream.
Assay [2] in a line: TOR pathway GLN3 branch reporter MEP2-GFP changes – S. cerevisiae, multiplex flow cytometry, primary screen (AID 1867;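 active = GFP response, as percent of the DMSO control, above the screen-wide mean plus 3 SD, about 139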;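 also: median GFP channel fluorescence of barcode-gated MEP2-GFP cells measured by flow cytometry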). The settings on record: S. cerevisiae MEP2-GFP strain, 3 h, at 10 µM, stronger effect = higher value.
Assay [3] can be described thus: TOR pathway RTG branch CIT2 reporter changes – S. cerevisiae, GFP fusion, multiplex flow cytometry, primary screen (AID 1870;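 active = percent response above a set limit, the screen-wide mean plus 3 SD, cut at about 130% in these data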;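 also: barcoded CIT2-GFP strain pooled with four other GFP strains with rapamycin as positive control; median GFP fluorescence per well over plate mean of DMSO wells so 100% = DMSO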). Conditions: S. cerevisiae CIT2-GFP expression, 3 h, at 10 µM, stronger effect = higher value.
The nature of assay [4]: TOR pathway LAP4-GFP level changes – S. cerevisiae, multiplex flow cytometry, primary screen (AID 1873;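 active = GFP signal, as percent of the solvent control, above the screen mean plus 3 SD, about 149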). Conditions: S. cerevisiae LAP4-GFP expression, 3 h, at 10 µM, stronger effect = higher value.
Assay [5] can be described thus: yeast AGP1-GFP level changes, GLN3 branch – cell-based, multiplex flow cytometry, S. cerevisiae, primary screen (AID 1887;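 active = GFP signal above the screen-wide mean plus 3 SD, that is over about 124.5% of the solvent control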;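 also: AGP1-GFP fusion strain of S. cerevisiae within a five-strain barcoded multiplex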). The settings on record: 3 h, at 10 µM, stronger effect = higher value.
The nature of assay [6]: reduced mouse 2C T cell binding to pMHC/ICAM-1 vesicles – MLPCN validation set, flow cytometry, LFA-1/ICAM-1 modulator project, pilot screen (AID 2523;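 active = response below a set limit, under 55% cells CD8-positive and vesicle-bound, and CD8 cells' 90th-percentile brightness under 279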;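 as to vesicle binding response: mean PE anti-B7-1 fluorescence of CD8+ cells relative to row control; 100% = QL9-loaded vesicles with DMSO vehicle in the same plate row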). The settings on record: 2C mouse CD8+ T cells, at 7 µM, stronger effect = lower value; double positive events: measured here: CD8+/vesicle+ event percentage.
Assay [7] addresses Integrin beta-1 (Homo sapiens) + Integrin alpha-4 (Homo sapiens) (UniProt P13612+P05556). Put plainly: alpha4beta1 integrin LIBS antibody binding reduction – U937 cells, HUTS-21 mAb, flow cytometry, validation set, VLA-4 allosteric modulator project, pilot screen (AID 2674;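 active = inhibition above 50%, about 3 SD of the validation set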;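 also: antibody binding induced by the VLA-4 ligand LDV present at three times its Kd; 0% = LDV ligand with antibody and no compound and 100% = antibody without LDV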). Conditions: HUTS-21 LIBS mAb binding, at 6.7 µM, stronger effect = higher value.
Assay [8] in a line: calorie-restriction mimetic ROS inhibitors, yeast – validation compound set, pilot screen (AID 2706;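 active = superoxide response below 65% of plate, a cut near 3 SD across the whole screen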;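 also: yeast exposed to compound for one week at 30 degrees C before staining; 100% = mean of all compound wells on the same plate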). The settings on record: S. cerevisiae aging, superoxide DHE fluorescence; at 10 µM; stronger effect = lower value.
Assay [9] has as its target Beta-adrenergic receptor kinase 1 (Homo sapiens) (UniProt P25098). The experiment in a line: GRK2 binders displacing RNA aptamer, biochemical, validation, human GRK2, bead flow cytometry (AID 488806;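 active = aptamer binding inhibition above 30%, about 3 SD of noise from non-fluorescent compounds; inactive = inhibition at or below 30%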). Conditions: bead-bound GRK2, FAM-aptamer displacement, at 10 µM, stronger effect = higher value.
For assay [10], the target named is AP-2 complex subunit beta (Homo sapiens) (UniProt P63010). Put plainly: beta-arrestin/AP2 interaction blockers – biochemical, validation set, GST-AP2 beads, flow cytometry, pilot screen (AID 504541;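 active = inhibition above 54%, about 3 SD of non-fluorescent compounds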;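 also: AP2 carries R879A mutation and is captured from E. coli lysate; bead-bound FITC arrestin peptide fluorescence measuring arrestin peptide binding to AP2; 0% = DMSO wells and 100% = excess unlabeled arrestin peptide control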). The settings on record: FITC arrestin peptide, at 10 µM, stronger effect = higher value.
Assay [11] in a line: cytosolic pH regulators acting via V-ATPase – S. cerevisiae, pHLuorin, HTS validation (AID 504600; in the data active = response above about 15%;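 also: plate controls were DMSO for no effect and reference compound for full effect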). The settings on record: V-ATPase proton transport, at 10 µM, stronger effect = higher value.
For assay [12], the system named is anti-desmoglein-3 scFv antibody binding to human DSG3. Put plainly: blockers of pathogenic pemphigus antibody–desmoglein-3 binding – biochemical, validation compound set, bead-based, flow cytometry, pilot screen (AID 588368;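 active = binding below the plate cutoff, the plate median minus 3 SD, with a reading above zero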;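 also: signal is the median channel fluorescence of bead-bound GFP antibody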). The settings on record: Protein G beads, DSG3-Fc, scFv-GFP binding, at 10 µM, stronger effect = lower value.
The test system of assay [13] is Botulinum neurotoxin type F light chain protease (Clostridium botulinum). The experiment in a line: Clostridium botulinum type F light chain protease inhibitors, microsphere substrate cleavage, validation (AID 588459). The settings on record: multiplex microsphere protease substrate cleavage assay, flow cytometry; at 10 µM; stronger effect = higher value.
The target of assay [14] is Botulinum neurotoxin type A (Clostridium botulinum) (UniProt P0DPI0). The experiment in a line: BoNT/A light chain protease inhibitors, biochemical, multiplex microsphere flow cytometry, validation set (AID 588460). Conditions: at 10 µM, stronger effect = higher value.
The target in assay [15] is Lethal factor (Bacillus anthracis) (UniProt P15917). The experiment in a line: Bacillus anthracis lethal factor inhibition, microsphere flow cytometry protease assay, validation at 10 µM (AID 588461). The settings on record: multiplex microsphere protease cleavage assay, stronger effect = higher value.
Assay [16] is described as follows: Nile Red efflux blockade in pump-expressing yeast – validation compound set, multiplex, phenotypic, pilot screen (AID 588506;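 active = efflux inhibition above 0.42, the validation set average plus 4 SD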;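 also: Nile Red retained in cells so higher fluorescence means more efflux inhibition; 0 = negative control wells and 1 = enniatin B 25 µM full block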). Conditions: S. cerevisiae pump-expressing triplex, Nile Red efflux flow cytometry; at 10 µM; stronger effect = higher value.
In assay [17] the target is ATP-binding cassette sub-family B member 6 (Homo sapiens) (UniProt Q9NP58). The experiment in a line: blockers of ABCB6-driven porphyrin uptake – K562-ABCB6 cells, flow cytometry, validation set, pilot screen (AID 588550;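 active = inhibition above the screen-wide mean plus 3 SD, about 51%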;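 also: 0% = DMSO wells and 100% = benzethonium chloride 70 µM positive control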). Conditions: K562-ABCB6 porphyrin accumulation, 1 h, at 10 µM, stronger effect = higher value.
A short description of assay [18]: AML differentiation inducers, ER-HoxA9 marrow cells – cell-based, GFP/MAC1 double positive, flow cytometry, validation set, primary screen (AID 588685;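 active = differentiation response of at least 50%, scaled between solvent and reference control, from cells with both markers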;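 also: compound exposure lasts four days before antibody staining and flow analysis; 0% = DMSO wells and 100% = 5 µM fulvestrant positive control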). Conditions: stronger effect = higher value.
Assay [19] has as its target Beta-2 adrenergic receptor (Homo sapiens) (UniProt P07550). Put plainly: agonist-induced loss of surface beta2AR – cell-based, FAP fluorogen, flow cytometry, validation set, pilot screen (AID 504459;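 active = percent response above 42, roughly 3 SD of non-fluorescent test compounds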;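 also: agonist-driven loss of surface beta2AR via internalization measured by FAP dye flow cytometry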). Conditions: Am2.2-beta2AR cells, at 10 µM, stronger effect = higher value.

Chain of Lethal factor (Bacillus anthracis) (P15917 whole entry, looked up): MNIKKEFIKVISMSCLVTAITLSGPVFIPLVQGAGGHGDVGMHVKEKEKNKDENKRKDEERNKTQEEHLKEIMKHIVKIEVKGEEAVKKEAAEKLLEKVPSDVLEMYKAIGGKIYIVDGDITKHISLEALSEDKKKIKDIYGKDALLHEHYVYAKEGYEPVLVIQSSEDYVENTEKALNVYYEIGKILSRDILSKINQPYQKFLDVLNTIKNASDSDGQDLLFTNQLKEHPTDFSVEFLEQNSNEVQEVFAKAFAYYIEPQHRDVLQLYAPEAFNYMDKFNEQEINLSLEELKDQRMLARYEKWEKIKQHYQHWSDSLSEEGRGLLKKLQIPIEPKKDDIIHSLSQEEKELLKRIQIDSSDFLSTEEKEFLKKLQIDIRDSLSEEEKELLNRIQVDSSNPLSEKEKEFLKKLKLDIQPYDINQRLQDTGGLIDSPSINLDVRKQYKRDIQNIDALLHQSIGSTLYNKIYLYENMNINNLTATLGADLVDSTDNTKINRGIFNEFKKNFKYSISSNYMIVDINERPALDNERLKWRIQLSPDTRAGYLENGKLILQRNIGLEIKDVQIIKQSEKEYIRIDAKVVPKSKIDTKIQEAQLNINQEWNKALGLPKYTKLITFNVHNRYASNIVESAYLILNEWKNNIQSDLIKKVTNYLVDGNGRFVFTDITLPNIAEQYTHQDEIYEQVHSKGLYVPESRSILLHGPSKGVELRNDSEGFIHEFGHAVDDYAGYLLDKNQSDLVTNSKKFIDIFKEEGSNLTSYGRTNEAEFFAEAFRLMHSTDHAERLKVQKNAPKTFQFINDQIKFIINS
Chain of AP-2 complex subunit beta (Homo sapiens) (P63010 whole entry, looked up, one chain of several): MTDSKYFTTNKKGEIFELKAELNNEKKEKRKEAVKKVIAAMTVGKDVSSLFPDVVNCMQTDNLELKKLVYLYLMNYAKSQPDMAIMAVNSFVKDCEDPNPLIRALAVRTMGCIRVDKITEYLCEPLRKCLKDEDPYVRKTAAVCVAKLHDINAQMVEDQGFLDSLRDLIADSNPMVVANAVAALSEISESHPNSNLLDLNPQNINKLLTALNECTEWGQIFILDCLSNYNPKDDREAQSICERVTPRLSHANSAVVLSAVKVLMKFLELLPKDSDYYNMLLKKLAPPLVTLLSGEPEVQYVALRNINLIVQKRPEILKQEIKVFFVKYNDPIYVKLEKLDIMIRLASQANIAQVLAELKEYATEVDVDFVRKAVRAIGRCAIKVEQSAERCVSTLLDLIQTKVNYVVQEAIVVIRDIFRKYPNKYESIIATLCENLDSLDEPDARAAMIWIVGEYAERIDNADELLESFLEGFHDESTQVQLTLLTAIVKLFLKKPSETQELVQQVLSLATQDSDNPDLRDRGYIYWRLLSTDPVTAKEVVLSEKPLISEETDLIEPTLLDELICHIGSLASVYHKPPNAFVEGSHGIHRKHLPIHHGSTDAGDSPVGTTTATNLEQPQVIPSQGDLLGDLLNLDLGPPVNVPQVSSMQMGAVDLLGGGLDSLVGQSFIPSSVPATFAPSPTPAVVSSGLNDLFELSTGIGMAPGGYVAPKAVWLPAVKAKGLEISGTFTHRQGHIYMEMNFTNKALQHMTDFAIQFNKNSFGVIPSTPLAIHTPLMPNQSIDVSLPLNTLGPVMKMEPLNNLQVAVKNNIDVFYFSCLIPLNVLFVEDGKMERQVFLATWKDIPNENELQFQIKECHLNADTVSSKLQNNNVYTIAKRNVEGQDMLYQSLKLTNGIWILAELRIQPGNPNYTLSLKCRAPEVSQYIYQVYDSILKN
Chain of Beta-adrenergic receptor kinase 1 (Homo sapiens) (P25098 whole entry, looked up): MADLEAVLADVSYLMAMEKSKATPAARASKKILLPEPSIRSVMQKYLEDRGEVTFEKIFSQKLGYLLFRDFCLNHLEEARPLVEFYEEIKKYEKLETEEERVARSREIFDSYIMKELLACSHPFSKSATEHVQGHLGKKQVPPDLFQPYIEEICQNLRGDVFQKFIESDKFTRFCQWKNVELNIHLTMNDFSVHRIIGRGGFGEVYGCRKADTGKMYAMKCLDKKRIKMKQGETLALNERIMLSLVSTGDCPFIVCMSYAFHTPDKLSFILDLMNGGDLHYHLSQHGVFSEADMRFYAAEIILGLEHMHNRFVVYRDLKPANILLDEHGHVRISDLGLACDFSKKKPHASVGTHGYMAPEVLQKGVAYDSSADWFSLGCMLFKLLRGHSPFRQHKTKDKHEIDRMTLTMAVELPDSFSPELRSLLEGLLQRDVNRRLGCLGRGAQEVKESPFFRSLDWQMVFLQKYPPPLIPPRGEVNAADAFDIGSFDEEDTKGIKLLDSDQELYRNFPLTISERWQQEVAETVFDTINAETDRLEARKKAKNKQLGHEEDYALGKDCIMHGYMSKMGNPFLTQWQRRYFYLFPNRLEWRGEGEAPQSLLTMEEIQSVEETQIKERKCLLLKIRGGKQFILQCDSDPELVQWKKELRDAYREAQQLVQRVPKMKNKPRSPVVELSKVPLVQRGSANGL
Chain of Botulinum neurotoxin type A (Clostridium botulinum) (P0DPI0 whole entry, looked up): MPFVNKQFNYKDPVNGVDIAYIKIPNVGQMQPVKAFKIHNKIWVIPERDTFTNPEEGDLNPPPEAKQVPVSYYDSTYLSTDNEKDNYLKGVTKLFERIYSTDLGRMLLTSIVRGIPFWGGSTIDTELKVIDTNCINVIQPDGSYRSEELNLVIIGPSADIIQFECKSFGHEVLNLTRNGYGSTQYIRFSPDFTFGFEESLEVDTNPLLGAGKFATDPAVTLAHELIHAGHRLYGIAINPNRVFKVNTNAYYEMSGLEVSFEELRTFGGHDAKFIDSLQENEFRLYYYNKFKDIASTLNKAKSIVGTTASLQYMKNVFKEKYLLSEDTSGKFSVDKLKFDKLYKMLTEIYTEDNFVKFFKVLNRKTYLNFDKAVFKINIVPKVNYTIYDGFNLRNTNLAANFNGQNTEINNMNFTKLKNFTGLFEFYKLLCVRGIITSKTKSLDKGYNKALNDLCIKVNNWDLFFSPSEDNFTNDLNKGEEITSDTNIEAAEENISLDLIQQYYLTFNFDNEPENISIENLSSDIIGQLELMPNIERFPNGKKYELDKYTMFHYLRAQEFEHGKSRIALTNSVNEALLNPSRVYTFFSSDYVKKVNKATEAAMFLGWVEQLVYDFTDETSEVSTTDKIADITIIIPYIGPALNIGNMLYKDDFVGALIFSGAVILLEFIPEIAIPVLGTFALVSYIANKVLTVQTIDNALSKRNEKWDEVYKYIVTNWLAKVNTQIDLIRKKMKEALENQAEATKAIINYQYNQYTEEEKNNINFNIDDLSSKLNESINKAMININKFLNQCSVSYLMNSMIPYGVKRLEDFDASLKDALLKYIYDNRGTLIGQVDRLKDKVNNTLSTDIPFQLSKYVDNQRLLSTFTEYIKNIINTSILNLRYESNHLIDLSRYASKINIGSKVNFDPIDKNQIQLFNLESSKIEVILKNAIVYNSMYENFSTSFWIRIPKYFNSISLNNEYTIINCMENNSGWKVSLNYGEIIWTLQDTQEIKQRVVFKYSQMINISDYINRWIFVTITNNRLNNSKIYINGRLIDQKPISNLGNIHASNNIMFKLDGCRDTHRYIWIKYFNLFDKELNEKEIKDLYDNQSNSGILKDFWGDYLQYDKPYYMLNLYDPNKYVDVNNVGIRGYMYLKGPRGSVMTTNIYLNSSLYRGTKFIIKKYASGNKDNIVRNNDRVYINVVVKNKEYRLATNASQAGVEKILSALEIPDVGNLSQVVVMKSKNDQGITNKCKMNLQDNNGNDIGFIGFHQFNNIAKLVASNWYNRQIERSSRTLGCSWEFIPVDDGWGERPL
Chain of ATP-binding cassette sub-family B member 6 (Homo sapiens) (Q9NP58 whole entry, looked up): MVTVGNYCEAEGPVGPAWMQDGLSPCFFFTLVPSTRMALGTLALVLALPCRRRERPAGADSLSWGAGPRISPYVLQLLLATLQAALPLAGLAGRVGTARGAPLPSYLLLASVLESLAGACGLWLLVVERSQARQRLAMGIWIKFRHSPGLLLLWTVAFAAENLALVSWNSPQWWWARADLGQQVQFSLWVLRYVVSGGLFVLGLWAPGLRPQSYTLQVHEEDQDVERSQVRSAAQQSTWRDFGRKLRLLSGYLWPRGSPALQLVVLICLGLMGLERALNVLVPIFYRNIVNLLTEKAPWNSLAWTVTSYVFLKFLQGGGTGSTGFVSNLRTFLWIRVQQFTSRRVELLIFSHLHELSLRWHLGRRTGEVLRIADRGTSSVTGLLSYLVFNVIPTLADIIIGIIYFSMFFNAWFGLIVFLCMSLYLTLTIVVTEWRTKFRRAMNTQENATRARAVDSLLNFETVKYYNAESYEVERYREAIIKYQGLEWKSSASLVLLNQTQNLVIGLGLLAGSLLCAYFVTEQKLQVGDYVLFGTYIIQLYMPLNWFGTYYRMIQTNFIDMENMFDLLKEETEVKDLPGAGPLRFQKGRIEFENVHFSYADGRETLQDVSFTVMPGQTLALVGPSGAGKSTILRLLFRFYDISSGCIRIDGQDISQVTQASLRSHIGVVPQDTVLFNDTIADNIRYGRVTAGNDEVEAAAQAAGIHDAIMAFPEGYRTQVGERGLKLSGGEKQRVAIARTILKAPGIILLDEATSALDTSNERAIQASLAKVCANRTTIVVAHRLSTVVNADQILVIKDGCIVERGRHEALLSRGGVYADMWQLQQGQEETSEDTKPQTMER
Chain of Beta-2 adrenergic receptor (Homo sapiens) (P07550 whole entry, looked up): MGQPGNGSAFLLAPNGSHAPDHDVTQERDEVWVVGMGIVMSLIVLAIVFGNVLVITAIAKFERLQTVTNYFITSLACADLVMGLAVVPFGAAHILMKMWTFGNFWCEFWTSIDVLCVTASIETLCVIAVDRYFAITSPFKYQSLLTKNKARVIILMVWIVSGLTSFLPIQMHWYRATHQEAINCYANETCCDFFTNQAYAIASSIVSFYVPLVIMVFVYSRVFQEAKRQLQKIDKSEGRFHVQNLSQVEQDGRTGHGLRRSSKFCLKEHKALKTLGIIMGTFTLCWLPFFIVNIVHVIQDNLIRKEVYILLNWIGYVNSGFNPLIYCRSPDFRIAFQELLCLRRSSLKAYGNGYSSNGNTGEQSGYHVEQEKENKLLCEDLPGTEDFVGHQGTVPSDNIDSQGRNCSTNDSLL

Usually inhibition stands for the drop in the measured response relative to a control, in per cent. Regarding `CN(C)[C@@H]1C(=O)C(C(N)=O)=C(O)[C@@]2(O)C(=O)C3=C(O)c4c(O)cccc4[C@@](C)(O)[C@H]3[C@H](O)[C@@H]12`, in assay [1], the percent of DMSO control GFP is 102% (inactive). Further, the GFP response vs DMSO in [2] is 98.9% (inactive); in assay [4] it was 97.4% (inactive). Besides, the percent response of DMSO control in assay [3] is 105% (inactive). The GFP response, % of DMSO in assay [5] is 103% (inactive). This molecule gave a double positive events in assay [6] of 56.9%. For the same molecule, the vesicle binding response in assay [6] was 155% (inactive). For the same molecule, the inhibition is 6.29% (inactive) in [7]; 34.2% (inactive) in [10]; -9.4% (inactive) in assay [13]; -5.3% (inactive) in assay [14]; -12.6% (inactive) in assay [15]; 3% (inactive) in assay [17]. In addition, in assay [8], the superoxide response (% of plate) was 99.8% (inactive). Moreover, in assay [9], the aptamer binding inhibition is 26% (inactive). For the same molecule, the response in [11] is 4.02% (inactive). Further, in assay [12], the binding (% of control) is 87.9% (inactive). In addition, the efflux inhibition (fraction of control) in [16] is -0.31 (inactive). The differentiation response in [18] is -18% (inactive).

In the case of `CC(C)C[C@H](NC(=O)[C@@H]1CCCN1C(=O)[C@@H](N)Cc1ccc(O)cc1)C(=O)NCC(N)=O` (H-YPLG-NH2), the percent of DMSO control GFP in assay [1] is 108% (inactive). For the same molecule, the GFP response vs DMSO in [2] was 101% (inactive); in [4], 89.3% (inactive). Further, the percent response of DMSO control in assay [3] is 110% (inactive). In addition, in assay [5], the GFP response, % of DMSO is 103% (inactive). Moreover, the double positive events in assay [6] is 63.1%. In assay [6], the vesicle binding response is 186% (inactive). The inhibition is 0.69% (inactive) in assay [7]; 2.65% (inactive) in [10]; -4.4% (inactive) in assay [13]; -0.2% (inactive) in assay [14]; 1% (inactive) in assay [15]; 7% (inactive) in assay [17]. Moreover, the superoxide response (% of plate) in assay [8] is 95.5% (inactive). Also, the aptamer binding inhibition in assay [9] is 1% (inactive). In addition, the response in assay [11] is -0.2% (inactive). Besides, the binding (% of control) in [12] was 101% (inactive). In addition, the efflux inhibition (fraction of control) in [16] is -0.09 (inactive). Also, the differentiation response in [18] is -9.89% (inactive).

For `COc1ccc(OC)c(C(O)C(C)N)c1` (stereo unspecified), the percent of DMSO control GFP in [1] was 103% (inactive). Besides, the figures for the GFP response vs DMSO in assay [2] and in assay [4] were 94.1% (inactive) and 87.4% (inactive), respectively. Further, in [3], the percent response of DMSO control is 95.4% (inactive). Besides, the GFP response, % of DMSO in assay [5] was 98.3% (inactive). This molecule also displayed a double positive events in assay [6] of 59.9%. Besides, in assay [6], the vesicle binding response was 41.1% (inactive). The inhibition in assay [7] is 7.85% (inactive); in [10] it was -0.56% (inactive); in [13] it was 2.2% (inactive); in assay [14], 1.1% (inactive); in [15], 3.1% (inactive); in [17] it was 10% (inactive). For the same molecule, the aptamer binding inhibition in [9] is 0% (inactive). Besides, the response was -5.54% (inactive) in [19] and 1.5% (inactive) in [11]. For the same molecule, the binding (% of control) in assay [12] is 105% (inactive). For the same molecule, the efflux inhibition (fraction of control) in assay [16] was 0.61 (active). Also, the differentiation response in assay [18] is 24.7% (inactive).

In the case of `COc1ccc2c(c1)CC1(CN2C)C(=O)NC(=O)N(CCc2ccccc2)C1=O` (stereo unspecified), the percent of DMSO control GFP in assay [1] was 101% (inactive). The GFP response vs DMSO in [2] was 98.3% (inactive); in [4], 88.1% (inactive). Also, the percent response of DMSO control in [3] was 96.6% (inactive). Further, the GFP response, % of DMSO in assay [5] was 97.8% (inactive). Also, in assay [6], the double positive events worked out at 65.8%. Besides, the vesicle binding response in [6] is 263% (inactive). In addition, the inhibition in assay [7] was -3.57% (inactive); in assay [10] it was -4.29% (inactive); in [13], 3.8% (inactive); in [14], 1.1% (inactive); in [15], -1.5% (inactive); in assay [17] it was 27% (inactive). Also, the aptamer binding inhibition in [9] was -3% (inactive). Further, the response in assay [19] is -3.63% (inactive); in assay [11], 1.95% (inactive). Moreover, the binding (% of control) in [12] was 104% (inactive). Also, the efflux inhibition (fraction of control) in [16] was -0.07 (inactive). For the same molecule, the differentiation response in assay [18] was 27.6% (inactive).
